Screening data (PubChem BioAssay)
The list is not random: actives were taken first. Their share in the collection is about 3.4%.
PP5 inh – blocks human protein phosphatase 5 activity; inhibition, % at 6.7 µM; purified PP5c, OMFP substrate fluorescence; 320,000 compounds, 0.18% hits; AID 1987;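 active = inhibition above the campaign's mean inhibition across all tested compounds plus 3 SD, cut at about 9.5% in these data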
PAFAH1B2 inh – PAFAH1B2 (human) inhibition; AID 492953; inhibition, % at 3.39 µM; recombinant PAFAH1B2, FP-rhodamine activity probe, fluorescence polarization; P68402; 340,000 compounds, 1.2% hits;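 active = inhibition above the mean of all tested compounds plus 3 SD, cut at about 24% in these data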
Target sequence (P68402 whole entry, looked up): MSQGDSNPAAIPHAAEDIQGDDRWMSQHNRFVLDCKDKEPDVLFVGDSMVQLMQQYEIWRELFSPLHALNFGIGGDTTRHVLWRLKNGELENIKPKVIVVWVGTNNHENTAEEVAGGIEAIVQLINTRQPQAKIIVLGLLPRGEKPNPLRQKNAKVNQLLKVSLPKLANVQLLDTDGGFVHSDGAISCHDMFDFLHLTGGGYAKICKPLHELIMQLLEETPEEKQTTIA
PAFAH1B3 inh – PAFAH1B3 (human) inhibition | Q15102 | recombinant PAFAH1B3, FP-rhodamine probe, fluorescence polarization | inhibition, % at 3.39 µM | 340,000 compounds, 0.28% hits | AID 492972;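 active = inhibition above the screen-wide average of all tested compounds plus 3 SD, cut at about 25% in these data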
Target sequence (Q15102 whole entry, looked up): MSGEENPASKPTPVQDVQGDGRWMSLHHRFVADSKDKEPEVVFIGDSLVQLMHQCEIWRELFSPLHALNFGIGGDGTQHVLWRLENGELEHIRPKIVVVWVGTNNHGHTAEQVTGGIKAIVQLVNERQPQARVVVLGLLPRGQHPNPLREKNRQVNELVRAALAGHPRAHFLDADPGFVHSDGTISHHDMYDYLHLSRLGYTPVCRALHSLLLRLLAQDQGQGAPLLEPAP
PAFAH2 FP inh – inhibitors of human PAFAH2; Q99487; recombinant PAFAH2, FP-rhodamine activity probe, fluorescence polarization; AID 492956; inhibition, % at 3.39 µM; 340,000 compounds, 0.99% hits;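 active = inhibition above the mean over all tested compounds plus 3 SD, cut at about 30% in these data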;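 also: inhibitors block probe labeling of enzyme so polarization drops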
pPAFAH FP inh – inhibitors of human plasma PAF acetylhydrolase (pPAFAH); 330,000 compounds, 1.5% hits; Q13093; AID 463082; recombinant pPAFAH, FP-rhodamine probe fluorescence polarization; inhibition, % at 3.39 µM;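 active = inhibition above the mean inhibition across the screen plus 3 SD, cut at about 25% in these data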;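 also: inhibitors block binding of the rhodamine activity-based probe so polarization drops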
PP1 inh – blocks human PP1-alpha phosphatase, a PP5 counter-screen | purified PP1alpha, OMFP fluorescence | inhibition, % at 6.7 µM | 320,000 compounds, 0.9% hits | P62136;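 active = inhibition above the mean inhibition of all tested compounds plus 3 SD, computed separately for each screening campaign, cut at about 15% in these data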
A number is an active result.

Screening O=[N+]([O-])c1ccc(O)c(C=Nc2ccc3oc(Cc4ccc(Cl)cc4)nc3c2)c1 returned PP5 inh inactive, pPAFAH FP inh 46 and PP1 inh inactive.
`CC(C)NC(=O)c1sc(=S)n2c1[nH]c(=O)c1ccc(C(=O)NCCc3ccc(Cl)cc3)cc12` gave PP5 inh inactive, PAFAH1B2 inh inactive, PAFAH1B3 inh inactive, PAFAH2 FP inh inactive, pPAFAH FP inh inactive and PP1 inh inactive.
CC1=NN(C(N)=S)C(=O)C1N=Nc1cccc([N+](=O)[O-])c1 (stereo not drawn) was read as PP5 inh inactive, PAFAH1B2 inh inactive, PAFAH1B3 inh inactive, PAFAH2 FP inh inactive, pPAFAH FP inh inactive and PP1 inh inactive.
Screening COC(=O)CN(c1ccccc1OC)S(=O)(=O)c1ccccc1 returned PP5 inh inactive, PAFAH1B2 inh inactive, PAFAH1B3 inh inactive, PAFAH2 FP inh inactive, pPAFAH FP inh inactive and PP1 inh inactive.
For O=C1C(C2=C(O)c3ccccc3C2=O)=Nc2ccccc21 the results were PP5 inh inactive, PAFAH1B2 inh inactive, PAFAH1B3 inh 55, PAFAH2 FP inh 53, pPAFAH FP inh 26 and PP1 inh inactive.
Cc1ccc(-c2csc(N3N=C(c4ccccc4)/C(=C\c4ccc(N(C)C)cc4)C3=O)n2)cc1 was read as PP5 inh inactive, pPAFAH FP inh 28.5 and PP1 inh inactive.
`O=C(COC(=O)/C=C/c1ccc([N+](=O)[O-])cc1)NCc1ccco1` gave PP5 inh inactive, PAFAH1B2 inh inactive, PAFAH1B3 inh inactive, PAFAH2 FP inh inactive, pPAFAH FP inh inactive and PP1 inh inactive.
CC(=O)N1CCN(C(=S)NC(=O)C23CC4CC(CC(C4)C2)C3)CC1 was read as PP5 inh inactive, PAFAH1B2 inh inactive, PAFAH1B3 inh inactive, PAFAH2 FP inh inactive, pPAFAH FP inh inactive and PP1 inh inactive.
CC[C@H](C)/C=C(C)/C=C/C(=O)Cc1cc(O)c(C)c(O)c1C=O was read as PP5 inh inactive, PAFAH1B2 inh inactive, PAFAH1B3 inh inactive, PAFAH2 FP inh inactive, pPAFAH FP inh 32 and PP1 inh inactive.
For C=CCn1c(=O)n(CCOC)c(=O)c2sc3ccccc3c21 the results were PP5 inh inactive, PAFAH1B2 inh inactive, PAFAH1B3 inh inactive, PAFAH2 FP inh inactive, pPAFAH FP inh 28 and PP1 inh inactive.
For CC1=C(Nc2ccc(C(=O)O)cc2)C(=O)c2ccccc2C1=O the results were PP5 inh inactive, PAFAH1B2 inh inactive, PAFAH1B3 inh inactive, PAFAH2 FP inh inactive, pPAFAH FP inh inactive and PP1 inh inactive.
Screening Cc1cc(=O)[nH]c(N/N=C/c2cc(C)n(-c3ccccc3)c2C)n1 returned PP5 inh inactive, PAFAH1B2 inh inactive, PAFAH1B3 inh inactive, PAFAH2 FP inh inactive, pPAFAH FP inh 31 and PP1 inh inactive.
O=C(CNC(=O)c1cccc(Br)c1)N/N=C/c1cccs1 was read as PP5 inh inactive, PAFAH1B2 inh inactive, PAFAH1B3 inh inactive, PAFAH2 FP inh inactive, pPAFAH FP inh inactive and PP1 inh inactive.
`Cc1cccc(N2CC(C(=O)Nc3nnc(SCC(=O)Nc4nccs4)s3)CC2=O)c1` (stereo not drawn) gave PP5 inh inactive, PAFAH1B2 inh inactive, PAFAH1B3 inh inactive, PAFAH2 FP inh inactive, pPAFAH FP inh inactive and PP1 inh inactive.
CCC(C(=O)NCCc1ccc(OC)c(OC)c1)n1nc(C)n2c(cc3occc32)c1=O (stereo not drawn) was read as PP5 inh inactive, PAFAH1B2 inh inactive, PAFAH1B3 inh inactive, PAFAH2 FP inh inactive, pPAFAH FP inh inactive and PP1 inh inactive.
Screening CC(=O)c1cccc(NS(=O)(=O)c2ccc3c(c2)oc(=O)n3C)c1 returned PP5 inh inactive, PAFAH1B2 inh inactive, PAFAH1B3 inh inactive, PAFAH2 FP inh inactive, pPAFAH FP inh inactive and PP1 inh inactive.
Screening O=C(CNC(c1ccccc1)c1ccccc1)Nc1ccccc1Br returned PP5 inh inactive, PAFAH1B2 inh inactive, PAFAH1B3 inh inactive, PAFAH2 FP inh inactive, pPAFAH FP inh 32 and PP1 inh inactive.
CC(=O)N1CCN(c2ccc(NCc3cccc4ccccc34)cc2)CC1 was read as PP5 inh inactive, PAFAH1B2 inh inactive, PAFAH1B3 inh inactive, PAFAH2 FP inh inactive, pPAFAH FP inh 30.7 and PP1 inh inactive.
`CCOc1cc(C2CC(=O)N3CN(C4CCCCC4)CSC3=C2C#N)ccc1O` (stereo not drawn) gave PP5 inh inactive, PAFAH1B2 inh inactive, PAFAH1B3 inh inactive, PAFAH2 FP inh inactive, pPAFAH FP inh inactive and PP1 inh inactive.
`Cc1ccc(-c2csc(NC(=O)CSc3nnc4c(n3)[nH]c3ccccc34)n2)cc1` gave PP5 inh inactive, PAFAH1B2 inh inactive, PAFAH1B3 inh inactive, PAFAH2 FP inh inactive, pPAFAH FP inh inactive and PP1 inh 17.
For O=C(c1cn[nH]c1)N1CCc2c([nH]c3ccccc23)C1c1c(F)cccc1Cl (stereo not drawn) the results were PP5 inh inactive, PAFAH1B2 inh inactive, PAFAH1B3 inh inactive, PAFAH2 FP inh inactive, pPAFAH FP inh inactive and PP1 inh inactive.
Screening COc1ccc(Cc2nnc(Nc3ccc(Cl)cc3)[nH]c2=O)cc1 returned PP5 inh inactive, PAFAH1B2 inh inactive, PAFAH1B3 inh inactive, PAFAH2 FP inh inactive, pPAFAH FP inh inactive and PP1 inh 18.
`Cc1ccc(CNC(=O)C(=O)NCC2CCCN2S(=O)(=O)c2cc(C)ccc2C)cc1` (stereo not drawn) gave PP5 inh inactive, PAFAH1B2 inh 28, PAFAH1B3 inh inactive, PAFAH2 FP inh inactive, pPAFAH FP inh inactive and PP1 inh inactive.
Screening CCOc1ccc(NC(=O)COC(=O)c2cccnc2)cc1 returned PP5 inh inactive, PAFAH1B2 inh inactive, PAFAH1B3 inh inactive, PAFAH2 FP inh inactive, pPAFAH FP inh inactive and PP1 inh inactive.
Screening O=C(COc1ccc(S(=O)(=O)N2CCCC2)cc1)NCCC1=CCCCC1 returned PP5 inh inactive, PAFAH1B2 inh inactive, PAFAH1B3 inh inactive, PAFAH2 FP inh inactive, pPAFAH FP inh inactive and PP1 inh inactive.
O=C(COC(=O)Cc1ccc(Br)cc1)NC12CC3CC(CC(C3)C1)C2 was read as PP5 inh inactive, PAFAH1B2 inh 38.3, PAFAH1B3 inh inactive, PAFAH2 FP inh inactive, pPAFAH FP inh 25.9 and PP1 inh inactive.
Cc1cc(C)nc(NNS(=O)(=O)c2ccc(Cl)cc2)n1 was read as PAFAH1B2 inh 26, PAFAH1B3 inh inactive, PAFAH2 FP inh inactive and pPAFAH FP inh inactive.
Screening CCOC(=O)c1oc2ccccc2c1COC(=O)CNC(=O)c1ccccc1OC returned PP5 inh inactive, PAFAH1B2 inh inactive, PAFAH1B3 inh inactive, PAFAH2 FP inh inactive, pPAFAH FP inh inactive and PP1 inh inactive.
COC(=O)c1[nH]c2ccc(C)cc2c1NC(=O)CN1CCCc2ccccc21 was read as PP5 inh inactive, PAFAH1B2 inh inactive, PAFAH1B3 inh inactive, PAFAH2 FP inh inactive, pPAFAH FP inh inactive and PP1 inh 17.
`N#C/C(=C(/O)c1ccc([N+](=O)[O-])cc1)c1nc2ccccc2[nH]1` gave PP5 inh inactive, pPAFAH FP inh inactive and PP1 inh inactive.
